Compound activity (PubChem BioAssay)
An excerpt weighted towards active compounds, which were near 3.6% of everything screened.
BoNT F protease – blocks Botulinum neurotoxin F light chain protease | Multiplex microsphere protease cleavage assay, flow cytometry | inhibition, % at 10 µM | 360,000 compounds, 0.22% hits | AID 588497; in the data active = inhibition above about 35%, passing the limit was not always enough; inconclusive = no clear call, values can overlap the other calls; also: plate controls were buffer without enzyme for full effect and enzyme alone for no effect
BoNT A protease – BoNT A light chain protease inhibition. multiplex microsphere protease substrate cleavage, flow cytometry. inhibition, % at 10 µM. 360,000 compounds, 0.17% hits. AID 588499; also: plate controls were buffer without enzyme for full effect and enzyme alone for no effect
SARS 3CLpro inh – SARS-CoV 3CLpro protease inhibition; P0C6X7; recombinant SARS-CoV 3CLpro, quenched FRET peptide cleavage; inhibition, % at 6 µM; 290,000 compounds, 0.14% hits; AID 1706; in the data active = inhibition above about 12%
Anthrax LF inh2 – inhibitors of Bacillus anthracis lethal factor protease; 360,000 compounds, 0.12% hits; inhibition, % at 10 µM; multiplex microsphere protease cleavage assay, LF; P15917; also: plate controls were buffer without enzyme for full effect and enzyme alone for no effect
BJeLR lethal – BJeLR cell viability loss; BJeLR (HRASV12) viability, CellTiter-Glo ATP luminescence, 48 h; 300,000 compounds, 0.17% hits; inhibition, % (concentration not given with the values); in the data active = inhibition above about 50%; inconclusive = no clear call, values can overlap the other calls
Bead autofluor – compound fluorescence in toxin protease inhibitor counterscreen | compound autofluorescence counterscreen, microsphere flow cytometry; hits give high values | fluorescence intensity (no concentration beside the values) | 360,000 compounds, 3.1% hits | AID 624483; in the data active = fluorescence intensity above about 16000; inconclusive = no clear call, values can overlap the other calls
Starred values were filed as active, the others as inactive; ? = inconclusive; . = no result given. Rule as the data show it, unless noted: active = inhibition above about 30%; inconclusive = no clear call, values can overlap the other calls; inactive = below that.

SMILES | BoNT F protease | BoNT A protease | SARS 3CLpro inh | Anthrax LF inh2 | BJeLR lethal | Bead autofluor
COc1ccc(-c2ccc(SCC(=O)Nc3cc(C)on3)nn2)cc1OC | -8 | -4 | 1 | 1 | 1 | 25486*
CCc1nnc(NC(=O)c2c(C)nn(-c3ccccc3)c2Cl)s1 | 15 | -1 | 2 | 2 | -3 | 4483
CCCNC(=O)CC1C(=O)N(Cc2ccccc2)C(C)c2nc3ccccc3n21 (stereo not given) | 2 | 0 | -5 | -2 | 0 | 3619
Cc1ncsc1C(=O)Nc1nc2c(s1)CC(C)CC2 (stereo not given) | -2 | -1 | 2 | -6 | 9 | 16464*
CC1CCC/C(=N\NC(=O)c2ccncc2)C1 (stereo not given) | -1 | -1 | -6 | -2 | -5 | 2066
COc1ccc2oc(=O)c(-c3nnc(N)s3)cc2c1 | -2 | 2 | -3 | 0 | 4 | 2393
O=C(Oc1ccc(N(Cc2cccs2)C2=NS(=O)(=O)c3ccccc32)cc1)c1ccc(Cl)cc1 | -15 | 0 | 1 | 0 | 1 | 4172
COC(=O)CC1COc2ccccc2N1C(=O)c1ccc(OC)cc1 (stereo not given) | 0 | ? | 1 | 1 | -20 | 21654*
COc1ccc(-c2nnc3ccc(SCC(=O)N4CCOCC4)nn23)cc1 | 2 | 0 | . | 1 | 10 | 5270
O=C(CC1CC2CCC1C2)NCCc1ccc(Cl)cc1 (stereo not given) | -4 | 0 | -2 | 1 | -7 | 5601
CSc1nnc(-c2ccc(O)cc2)n1C | 4 | 5 | 1 | 2 | -5 | 21757*
Nc1c(C(=O)Nc2ccccc2Cl)nnn1-c1ccc2c(c1)OCCO2 | -10 | 0 | -1 | -5 | 6 | 3485
O=c1cc(CN2CCN(C/C=C/c3ccccc3)CC2)c2cc(O)c(-c3ccccc3)cc2o1 | -8 | 0 | 0 | -6 | 4 | 2048
Cc1ccc(NC(=O)CS(=O)CC(=O)NC(C)CCc2ccco2)cc1Cl (stereo not given) | 0 | 1 | 6 | -2 | -1 | 23396*
CCOC(=O)c1cnc(NCc2ccccc2)nc1C | -1 | 0 | -2 | -3 | 1 | 16359*
Cc1ccc(C)c(CSc2nnc([C@@H](N)C(C)C)o2)c1 | -4 | 0 | -1 | 2 | 3 | 16262*
COc1ccc(S(=O)(=O)Nc2cc(C(=O)NCCC(C)C)ccc2N2CCOCC2)cc1 | -3 | -1 | 2 | 0 | -5 | 23444*
O=C1CC(N2CCC(c3nc4ccccc4o3)CC2)C(=O)N1c1cc(Cl)cc(Cl)c1 (stereo not given) | -1 | 1 | -7 | -1 | -15 | 22844*
Cc1ccc(NC(=S)N(CCCN2CCOCC2)Cc2cccnc2)cc1C | -7 | 0 | 7 | 2 | -1 | 4135
Cc1c(C(=O)NCc2cccnc2)oc2c1C(=O)CC(C)(C)C2 | 8 | 7 | -13 | 0 | 2 | 21305*
CCCC/C(O)=C1\C(=O)CC(C)(C)CC1=Nc1ccccc1OC | -1 | 0 | 4 | -1 | -1 | 20312*
O=C(CNS(=O)(=O)c1ccc(F)cc1)Nc1ccc(C(F)(F)F)cc1 | 0 | 0 | -2 | -1 | -4 | 16544*
COc1ccc(-c2ccc(=O)[nH]n2)cc1 | -2 | -1 | -8 | -3 | -13 | 20511*
CC(=O)c1cc2c(cc1NS(=O)(=O)c1ccc(C)cc1)OCO2 | 5 | 9 | -1 | -11 | 4 | 20111*
Cc1ccc(Nc2nc(-c3ccc(S(=O)(=O)N4CCCC4)cc3)cs2)cc1C | -9 | -4 | 5 | -5 | 12 | 25361*
SMILES | BoNT F protease | BoNT A protease | SARS 3CLpro inh | Anthrax LF inh2 | BJeLR lethal | Bead autofluor
O=S(=O)(Cc1ccccc1)Nc1ccccc1 | -13 | 0 | 0 | 9 | -7 | 3618
CCc1nc2ccccc2c(C(=O)O)c1C | 4 | 3 | -2 | 4 | -4 | 22245*
O=C(c1cc(-c2ccccc2)nc2ccccc12)N1N=C(C(F)F)CC1(O)C(F)F (stereo not given) | -11 | -7 | 1 | -3 | 4 | 26128*
O=C1C=C(c2ccccc2)C[C@H](c2cccs2)[C@H]1n1nnc([N+](=O)[O-])n1 | -2 | 0 | 1 | -2 | 62* | 2333
CCCCN1C(=O)C(NC(C)=O)c2cc(Br)ccc21 (stereo not given) | -18 | -1 | 4 | -2 | 1 | 2384
COCc1c(C(=O)OC)nnn1-c1ccccc1 | 2 | ? | 0 | -2 | -5 | 22960*
CCOc1ccc(-c2nnc3sc(COc4ccccc4)nn23)cc1 | -7 | -2 | 4 | -3 | -2 | 11014
